NALP1 inh: NALP1 inhibition | S. cerevisiae NALP1/ASC/caspase-1 growth, X-gal OD620, 72 h | hit rate 0.61% among 280,000 | AID 2071 | inhibition, % at 10 µM; in the data active = inhibition mostly above about 24%, no sharp cut-off; inactive = mostly below about 32%
NLRP3 yeast inh: NALP3 inhibition in yeast; hit rate 0.39% among 330,000; inhibition, % at 10 µM; Yeast reconstituted NLRP3/ASC/caspase-1, beta-gal luminescence, 24 h; AID 2825;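 active = inhibition of 50% or more; inactive = inhibition below 50%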
CHT allo act: allosterically activates the human high affinity choline transporter; Q9GZV3; CHT-expressing cells, membrane potential dye, choline EC20; active compounds read high; LV-AA mutant CHT in HEK293 cells; B-score at 10 µM; hit rate 0.49% among 310,000;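 active = initial fluorescence not abnormally high and integrated response B-score, plate-corrected, over 3 SD above library mean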
Target sequence (Q9GZV3 whole entry, looked up): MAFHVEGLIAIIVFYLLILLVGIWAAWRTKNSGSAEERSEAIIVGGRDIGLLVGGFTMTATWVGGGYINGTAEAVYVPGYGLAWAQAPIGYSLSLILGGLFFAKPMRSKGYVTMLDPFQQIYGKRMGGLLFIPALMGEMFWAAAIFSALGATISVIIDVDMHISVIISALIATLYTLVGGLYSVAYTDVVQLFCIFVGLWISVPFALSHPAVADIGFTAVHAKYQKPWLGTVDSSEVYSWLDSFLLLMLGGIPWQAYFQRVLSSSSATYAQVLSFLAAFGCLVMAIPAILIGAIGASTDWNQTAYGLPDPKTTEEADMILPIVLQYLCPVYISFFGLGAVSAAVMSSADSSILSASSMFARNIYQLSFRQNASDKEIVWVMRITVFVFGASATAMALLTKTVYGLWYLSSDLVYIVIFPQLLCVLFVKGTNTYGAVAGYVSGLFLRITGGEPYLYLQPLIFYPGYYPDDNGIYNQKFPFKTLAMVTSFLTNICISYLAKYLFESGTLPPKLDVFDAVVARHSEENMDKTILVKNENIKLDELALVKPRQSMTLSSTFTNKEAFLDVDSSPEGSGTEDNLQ
CHT inh: inhibits the human high affinity choline transporter; Q9GZV3; CHT-expressing cells, membrane potential dye, choline response; active compounds read low; B-score at 10 µM; hit rate 0.86% among 310,000;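 active = B-score over 3 SD under the library average, and starting fluorescence ratio not unusually high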;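 also: choline stimulus applied at its EC90 after an EC20 pre-addition; B-score computed on integrated fluorescence ratio after choline addition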
A1 inh: inhibitors of the anti-apoptotic protein A1, read as caspase activation; MEF A1-2A-BIM cells, Caspase-Glo 3/7 luminescence, 3 h; percent of clofoctol response, vehicle zero; caspase activation, % (no concentration beside the values); hit rate 0.066% among 330,000; AID 2462;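 active = over half of replicate activation scores above 10%, or exactly half above 10 with the replicate mean above 10; inconclusive = replicate mean below 10 yet half the replicates above 10; inactive = over half of replicates below 10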
Mot1-301 SUMO: inhibitors of SUMOylation pathway: yeast Mot1-301 growth rescue; S. cerevisiae Mot1-301 growth rescue, ATP luminescence, 38.5C; percent above DMSO median, 100 means doubled; growth rescue, % at 18.8 µM; hit rate 1% among 320,000;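 active = every valid replicate shows activation above 250% relative to neutral control wells; inactive = the rest, any valid replicate at or below 250%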
CHT activ conf: human CHT activation, confirmatory screen. shares compounds with CHT allo act. hit rate 91% among 2,500. AID 504833. CHT-expressing cells, membrane potential dye fluorescence (FDSS); % of choline EC20–EC90 response window; HEK293 expressing CHT LV-AA mutant; choline added at its EC20. activation, % at 10 µM;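 active = primary screen active, with duplicate mean activation above negative control mean plus 3 SD, cut at about 11% in these data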
HEK293 MP dye: CHT activator counter-screen hit in parental HEK293 cells; shares compounds with CHT allo act; membrane potential dye fluorescence (FDSS); measured after EC20 choline addition; ratio readout change at 10 µM, hits read low; hit rate 62% among 2,500; AID 623908;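 active = duplicate-averaged ratio beyond 3 SD from buffer wells, up or down, though filed actives are nearly all decreases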
Large screens that a line does not name were inactive (follow-up assays come after a bar, where shown). Sampled rows, rich in hits. Any-hit rate of the full collection: about 3%.

COc1cc2c(cc1OC)C(SC)=NC(C)(C)C2	none | CHT activ conf 53 | HEK293 MP dye -44
COc1ccc(C)cc1NC(=O)c1cccc(C(=O)Nc2cc(C)ccc2OC)n1	none
CC(C)(C)OC(=O)NCCc1nnc(SCc2ccccc2)o1	none
CSc1ccccc1C(=O)N(C)C(c1ccccc1)c1ccccc1	none | CHT activ conf 45 | HEK293 MP dye inactive
COc1cccc(/C=N/n2cncn2)c1OCC#N	CHT allo act 6.37 | CHT activ conf inactive | HEK293 MP dye inactive
CN1CCc2c(sc(NC(=O)C3CCCN3S(=O)(=O)c3ccc(Cl)s3)c2C(N)=O)C1 (configuration not stated)	none (no result: NALP1 inh)
N#Cc1c(N)sc2c1CCN(CCc1ccccc1)C2	none | CHT activ conf 30 | HEK293 MP dye -41
CC[N+](CC)(CC)C/C=C/CN1CCCCC1	none | CHT activ conf 40 | HEK293 MP dye -43
O=C(COC(=O)c1ccc(Br)o1)Nc1ccc(N2CCOCC2)cc1	none (no result: NALP1 inh, CHT allo act, CHT inh, A1 inh, Mot1-301 SUMO)
O=C(NCc1cccnc1)c1cccn2c(=O)c3sccc3nc12	CHT allo act 7.8 | CHT activ conf 54 | HEK293 MP dye -53
N#Cc1ccc(CC(C(=O)O)N2Cc3ccccc3C2=O)cc1 (configuration not stated)	none
Cc1nc(C)c(-c2csc(Nc3cccnc3)n2)s1	none | CHT activ conf 35 | HEK293 MP dye -34
CN1CCN(Cc2nc3ccccc3c(=O)n2Cc2nc(-c3ccccc3F)cs2)CC1	CHT allo act 8.2 (no result: NLRP3 yeast inh) | CHT activ conf 30 | HEK293 MP dye inactive
CCC1CCCCN1C(=O)c1c[nH]c2ccc(S(=O)(=O)N(C)c3ccc(Cl)cc3)cc2c1=O (configuration not stated)	none | CHT activ conf 30 | HEK293 MP dye inactive
NS(=O)(=O)c1ccc(NC(=O)COC(=O)Cc2c[nH]c3ccccc23)cc1	none (no result: NALP1 inh, CHT allo act, CHT inh)
O=C(NCCCn1ccnc1)c1ccc(COc2ccccc2)o1	none (no result: NALP1 inh)
CCN(CC)S(=O)(=O)c1cccc(NC(=O)CCNC(=O)NC23CC4CC(CC(C4)C2)C3)c1	none (no result: NALP1 inh)
Cc1c(Br)c([N+](=O)[O-])nn1CC(=O)Nc1ccc2nc3n(c(=O)c2c1)CCCC3	none
Nc1ccc2c(c1)N1CCN=C1S2	none | CHT activ conf 54.0 | HEK293 MP dye -48.6
Cc1sc2ncn3c(C)nnc3c2c1C	CHT allo act 7.02 | CHT activ conf 58.6 | HEK293 MP dye -57.5
Cc1nn(Cc2ccccc2)c(C)c1CNC(=O)[C@H](C)N=C1NS(=O)(=O)c2ccccc21	none (no result: NALP1 inh, NLRP3 yeast inh, CHT allo act, CHT inh)
Cc1c(C)n(Cc2ccccc2)c2ncnc(NCCCN(C)C)c12	none | CHT activ conf 26 | HEK293 MP dye -39
CCN(CC(=O)Nc1cc(Cl)cc(Cl)c1)CC(=O)NC1CCS(=O)(=O)C1 (configuration not stated)	none (no result: NALP1 inh, CHT allo act, CHT inh)
COc1cccc2sc(Nc3nc(-c4ccncc4)cs3)nc12	none
O=C(CC1SC(=Nc2ccc(O)cc2)NC1=O)Nc1ccccc1 (configuration not stated)	none
CN1C(C(=O)N2CCc3ccccc3C2)=CC(c2ccc(F)cc2)=NS1(=O)=O	CHT allo act 6.69 | CHT activ conf 13.0 | HEK293 MP dye inactive
CC1CCc2sc(NC(=O)C3CC(Cl)=CCC3C(=O)O)c(C#N)c2C1 (configuration not stated)	none
Clc1ccc(-n2nnc(-c3cccnc3Cl)n2)cn1	none
O=C(NNC(=O)c1cc2ccccc2[nH]1)OCc1ccccc1	none (no result: NALP1 inh, CHT allo act, CHT inh)
O=C(Nc1cc(Br)c(O)c(Br)c1)c1cccc(NC(=O)c2ccco2)c1	none
CN1CCN(C(=O)CSc2nc(-c3ccncc3)ccc2C#N)CC1	CHT allo act 8.1 | CHT activ conf 44 | HEK293 MP dye -37
COc1ccccc1CNC(=O)COc1cc2c(c3oc(=O)cc(C)c13)CCC(C)(C)O2	none | CHT activ conf 24 | HEK293 MP dye inactive
CCCNC(=O)CNC(=O)c1ccc(C#N)cc1	none (no result: NALP1 inh, CHT allo act, CHT inh, A1 inh, Mot1-301 SUMO)
Cc1nc2cc(NC(=O)N3CCCC3)ccc2n1C	CHT allo act 6.5 | CHT activ conf 26 | HEK293 MP dye -39
CN(C)CCNS(=O)(=O)c1ccc(N2CCc3ccccc32)c([N+](=O)[O-])c1	none
CCOC(=O)c1c(CSCc2ccccc2)oc2ccc(O)c(CN(C)C)c12	CHT allo act 10.5 | CHT activ conf 24.6 | HEK293 MP dye inactive
C[n+]1cn(Cc2cc(Cl)ccc2OC(F)F)c2ccccc21	CHT allo act 7.26 | CHT activ conf 54.1 | HEK293 MP dye inactive
COc1ccc(C(=O)NCCCn2cccn2)cc1OC1CCN(C(C)=O)CC1	none (no result: CHT allo act, CHT inh, A1 inh, Mot1-301 SUMO)
CC1(C)OC2C(O1)[C@@H](CO)O[C@H]2n1cnc2c(N)ncnc21 (some centres not stated)	none (no result: NALP1 inh)
Cc1cc2c3c(ccc(C)c3n1)N=CN2c1ccccc1	none (no result: NALP1 inh) | CHT activ conf 49 | HEK293 MP dye -60
CCCCC(=O)Nc1cccc(NC(=O)c2cccnc2Cl)c1	none (no result: NALP1 inh)
Cc1csc2c(NCCCN3CCOCC3)ncnc12	none | CHT activ conf 41 | HEK293 MP dye -38
